Mtb hypoxia rep = inhibitors of hypoxia-regulated fluorescent reporter in Mycobacterium tuberculosis | M. tuberculosis hypoxia-regulated fluorescent reporter, fluorescence | fluorescence inhibition, % (concentration not given with the values) | 300,000 compounds, 0.1% hits | AID 1159583; in the data active = fluorescence inhibition mostly above about 23%, no sharp cut-off; inactive = mostly below about 17%
FadD28 binding = M. tuberculosis FadD28 bisubstrate binding inhibition. 360,000 compounds, 0.22% hits. inhibition, % at 12.5 µM. AID 588549. FadD28 bisubstrate probe binding, fluorescence polarization; in the data active = inhibition above about 8.5%, passing the limit was not always enough
GDH-TPI inh = GDH-TPI coupled enzyme inhibition counter-screen; GDH-TPI coupled enzyme counterscreen, NADH absorbance; inhibition, % at 4.8 µM; 360,000 compounds, 1.2% hits; in the data active = inhibition above about 30%
FBA Mtb inh = inhibitors of M. tuberculosis fructose-bisphosphate aldolase | P9WQA3 | purified M. tuberculosis FBA, fluorescence read-out | inhibition, % at 1 µM | 360,000 compounds, 2.3% hits | AID 588726; in the data active = inhibition above about 27%
Target sequence (P9WQA3 whole entry, looked up): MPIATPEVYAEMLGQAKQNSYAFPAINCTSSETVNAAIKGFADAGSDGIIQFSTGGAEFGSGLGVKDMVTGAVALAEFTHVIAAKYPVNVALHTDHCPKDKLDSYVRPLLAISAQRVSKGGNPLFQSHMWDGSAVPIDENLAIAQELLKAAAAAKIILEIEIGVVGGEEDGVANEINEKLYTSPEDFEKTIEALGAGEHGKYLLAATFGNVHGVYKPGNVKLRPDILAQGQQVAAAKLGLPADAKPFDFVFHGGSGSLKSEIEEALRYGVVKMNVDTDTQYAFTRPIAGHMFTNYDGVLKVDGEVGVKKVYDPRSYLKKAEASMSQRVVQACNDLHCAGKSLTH
Mtb BioA inh = blocks M. tuberculosis BioA enzyme activity. purified M. tuberculosis BioA enzyme, plate reader. inhibition, % at 9.99 µM. 360,000 compounds, 0.096% hits; in the data active = inhibition above about 40%
Each line names hits and unclear results; the compound was inactive in the other large screens. Hits are enriched below; roughly 2.9% of the tested compounds scored in any of these assays.

C=CCN1C(=O)[C@]2(O[C@H](CCO)[C@@H]([Si](C)(C)c3ccc(OC)cc3)[C@@H]2C)c2cc(N3CCCCC3=O)ccc21	none (no result: Mtb hypoxia rep, FadD28 binding, GDH-TPI inh, FBA Mtb inh)
CC(C)CC#Cc1ccc2c(c1)O[C@@H](CN(C)Cc1ccncc1)[C@H](C)CN([C@H](C)CO)S2(=O)=O	none (no result: Mtb hypoxia rep, FadD28 binding, GDH-TPI inh, FBA Mtb inh)
COc1cccc(/C=N/NC(=O)c2ccc3nc[nH]c3c2)c1	none (no result: Mtb hypoxia rep, Mtb BioA inh)
C/C(C=NNC(=O)Cn1cnc2c1c(=O)n(C)c(=O)n2C)=C\c1ccco1	none (no result: FadD28 binding, GDH-TPI inh, FBA Mtb inh, Mtb BioA inh)
COC(=O)c1c[nH]c(=O)c2ccccc12	none (no result: Mtb BioA inh)
COc1ccccc1Nc1ccc2c(O)cc(S(=O)(=O)O)cc2c1	FadD28 binding 69.7
COc1cccc(C2c3[nH]c4ccccc4c3C[C@H]3C(=O)N(CCCO)CC(=O)N23)c1OC (stereo partly drawn)	none
CCCCC(=O)Nc1cccc(-c2cn3ccccc3n2)c1	FBA Mtb inh 33
COC(=O)c1ccccc1N/C=C1\CCc2c(c(C)nn2-c2ccccn2)C1=O	GDH-TPI inh 32.3 (no result: Mtb hypoxia rep)
CS(=O)(=O)c1ccc2nc(NC(=O)c3ccc(Cn4cc(Br)cn4)o3)sc2c1	GDH-TPI inh 31.3
COC(=O)C[C@@H]1CC[C@H]2[C@@H](COc3ccc(NS(=O)(=O)c4ccccc4Cl)cc3C(=O)N2C)O1	none (no result: Mtb hypoxia rep, FadD28 binding, GDH-TPI inh, FBA Mtb inh)
COc1cccc(-c2cc(-c3cccnc3)c(C#N)c(N)n2)c1	GDH-TPI inh 32, FBA Mtb inh active
Cc1ccc(/C=N/N=C/c2ccc(C)cc2)cc1	none (no result: Mtb hypoxia rep)
CCc1cc(C(=O)Cc2cnn(-c3ccccc3)c2)c(O)cc1O	GDH-TPI inh 50.3
CCC(C)n1c(O)c(C=NCc2cccnc2)c(=O)[nH]c1=S (stereo not drawn)	none (no result: Mtb BioA inh)
Cc1noc(C)c1S(=O)(=O)N1CCCC(C(=O)Nc2ccc(Cl)cn2)C1 (stereo not drawn)	FBA Mtb inh 75.1 (no result: Mtb hypoxia rep)
COc1ccc2[nH]c3c(c2c1)CC(C)NC3=O (stereo not drawn)	FBA Mtb inh 121
Nc1nc2sc3c(c2cc1C(=O)NCC(=O)O)CCCC3	none
N#C/C(=C\c1cc2c(cc1Br)OCO2)c1ccc(C(=O)O)cc1	GDH-TPI inh 31
COCC(=O)N1[C@@H]2c3ccc(C4=CCCCC4)c(=O)n3C[C@@H]2[C@@H](CO)[C@@H]1C(=O)N1CCN(C)CC1	none (no result: Mtb hypoxia rep, FadD28 binding, GDH-TPI inh, FBA Mtb inh)
O=C1c2ccccc2-c2onc3ccc(NCc4ccco4)c1c23	FadD28 binding 12
O=C(O)c1ccc(N/N=C/C=C/c2ccccc2[N+](=O)[O-])cc1	GDH-TPI inh 39.0 (no result: Mtb hypoxia rep, Mtb BioA inh)
COCCCNC(=O)/C(C#N)=C/c1c(N2CCN(C)CC2)nc2ccccn2c1=O	FBA Mtb inh 139.5
CCCCCCC[n+]1ccc(-c2cc[n+](CCCCCCC)cc2)cc1	Mtb hypoxia rep 81.3
Cc1ccc(C=NN2CCN(C3c4ccccc4-c4ccccc43)CC2)o1	none (no result: FadD28 binding, GDH-TPI inh, FBA Mtb inh, Mtb BioA inh)
CCN(CC)c1ccc(/C=N/NC(=O)c2c[nH]c3ccccc23)cc1	none (no result: Mtb hypoxia rep, Mtb BioA inh)
O=C(O)c1ccc(NN=C/C=C/c2ccc([N+](=O)[O-])o2)cc1	Mtb hypoxia rep 68.3 (no result: FadD28 binding, GDH-TPI inh, FBA Mtb inh, Mtb BioA inh)
COc1ccc(C=NNC(=O)c2[nH]c(C)c(C(=O)NN=Cc3ccc(OC)cc3)c2C)cc1	none (no result: FadD28 binding, GDH-TPI inh, FBA Mtb inh, Mtb BioA inh)
O=C(O)c1ccc(N/N=C/c2ccc(F)c(F)c2)cc1	GDH-TPI inh 58.3 (no result: Mtb hypoxia rep, Mtb BioA inh)
COc1ccc(C(=O)NCC(=O)NN=C/C(C)=C/c2ccco2)cc1OC	none (no result: FadD28 binding, GDH-TPI inh, FBA Mtb inh, Mtb BioA inh)
CC(=O)Nc1cccc(-c2cccc3nccn23)c1	FBA Mtb inh 158.6 (no result: Mtb hypoxia rep)
O=C1Nc2ccccc2/C1=N\N=C\c1ccc(O)c(O)c1	GDH-TPI inh 35.8 (no result: Mtb hypoxia rep)
O=C(CNS(=O)(=O)c1cccs1)N1CCN(c2ccccn2)CC1	FBA Mtb inh 87 (no result: Mtb hypoxia rep)
COCCNC(=O)C1(C)Cc2c(-c3ccc(NC(C)=O)cc3)ccnc2O1 (stereo not drawn)	none (no result: Mtb hypoxia rep)
CCOc1ccc2noc3c2c1C(=O)c1ccccc1-3	none (no result: Mtb hypoxia rep)
CCC(=O)N(C)C[C@@H]1Oc2ncc(-c3ccccc3OC)cc2C(=O)N([C@H](C)CO)C[C@@H]1C	none (no result: Mtb hypoxia rep, FadD28 binding, GDH-TPI inh, FBA Mtb inh)
CCCc1cc(NCCCN(C)C)n2c(nc3ccccc32)c1C#N	FBA Mtb inh 112
C[C@H](CO)N1C[C@H](C)[C@H](CN(C)C(=O)c2ccccc2)Oc2cc(C3=CCCCC3)ccc2S1(=O)=O	none (no result: Mtb hypoxia rep, FadD28 binding, GDH-TPI inh, FBA Mtb inh)
CC(/C=N/NC(=O)Cc1cccn1C)=C\c1ccco1	GDH-TPI inh 39.6 (no result: Mtb hypoxia rep)
Cc1ccc(Cn2ccc(=O)c(OCc3c(Cl)cccc3Cl)c2C)cc1	Mtb hypoxia rep 67.5
COc1cc(/C=N/NC(=O)c2ccc3nc[nH]c3c2)ccc1O	GDH-TPI inh 59 (no result: Mtb hypoxia rep, Mtb BioA inh)
CC(=O)NNC(=S)Nc1cc(S(=O)(=O)N(C)C)ccc1C	none (no result: Mtb BioA inh)
COCC#Cc1ccc2c(c1)O[C@@H](CN(C)C(=O)C1CCOCC1)[C@@H](C)CN([C@@H](C)CO)S2(=O)=O	none (no result: Mtb hypoxia rep, FadD28 binding, GDH-TPI inh, FBA Mtb inh)
O=C(O)c1ccc(-c2ccc(C=NNc3ccc([N+](=O)[O-])cc3)o2)cc1	none (no result: FadD28 binding, GDH-TPI inh, FBA Mtb inh, Mtb BioA inh)
Cc1ccc(NC(=O)ON=Cc2cccc([N+](=O)[O-])c2)cc1	none (no result: FadD28 binding, GDH-TPI inh, FBA Mtb inh, Mtb BioA inh)
O=S(=O)(N[C@H]1CC[C@@H](CCNS(=O)(=O)c2ccccc2Cl)O[C@H]1CO)c1ccccc1	none (no result: Mtb hypoxia rep, FadD28 binding, GDH-TPI inh, FBA Mtb inh)
N#Cc1c(C(F)(F)F)cc(-c2ccc(F)cc2)[nH]c1=O	FBA Mtb inh 142 (no result: Mtb BioA inh)
CCOC(=O)c1sc(NC(C)=O)nc1C	none
CC(=C/c1ccco1)/C=N/NC(=O)Cc1cccn1C	none (no result: Mtb hypoxia rep, Mtb BioA inh)
COC(=O)[C@H]1[C@H](CO)[C@H]2Cn3c(ccc(-c4ccc(OC)cc4)c3=O)[C@H]2N1C	none (no result: Mtb hypoxia rep, FadD28 binding, GDH-TPI inh, FBA Mtb inh)
O=C(O)CCn1cc(/C=C\C(=O)c2ccc(Cl)cc2)c(-c2cccc(Br)c2)n1	GDH-TPI inh 38
COc1cccc(-c2cc(-c3cccnc3)nc(N)c2C#N)c1	FBA Mtb inh 127
Cc1cc(C)cc(NC(=O)C2CCCN(S(=O)(=O)c3c(C)noc3C)C2)c1 (stereo not drawn)	none
CCCc1cc(NCC2CCCO2)n2c(nc3ccccc32)c1C#N (stereo not drawn)	FBA Mtb inh 192
COc1ccc(-c2cc(-c3ccc(O)cc3)nc(N)c2C#N)cc1	FBA Mtb inh 49
CC(=O)Oc1c(Cl)cc(Cl)cc1/C=C/c1ccc2ccccc2n1	none

From PubChem
